PubChem BioAssay

target: Torsin-1A-interacting protein 2 (Homo sapiens) (UniProt Q8NFQ8); experiment: small molecules binding lysate-expressed LULL1 – cell lysate, human LULL1 lysate, 635/667 nm fluorescence, primary screen (AID 1092); conditions: small-molecule microarray, hLULL1 lysate binding, 635 nm fluorescence; higher = more signal;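 further: probe is lysate of COS7 cells overexpressing human LULL1; score merges per-feature 667 nm fluorescence with signal-to-noise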
Sequence (Q8NFQ8 whole entry, looked up): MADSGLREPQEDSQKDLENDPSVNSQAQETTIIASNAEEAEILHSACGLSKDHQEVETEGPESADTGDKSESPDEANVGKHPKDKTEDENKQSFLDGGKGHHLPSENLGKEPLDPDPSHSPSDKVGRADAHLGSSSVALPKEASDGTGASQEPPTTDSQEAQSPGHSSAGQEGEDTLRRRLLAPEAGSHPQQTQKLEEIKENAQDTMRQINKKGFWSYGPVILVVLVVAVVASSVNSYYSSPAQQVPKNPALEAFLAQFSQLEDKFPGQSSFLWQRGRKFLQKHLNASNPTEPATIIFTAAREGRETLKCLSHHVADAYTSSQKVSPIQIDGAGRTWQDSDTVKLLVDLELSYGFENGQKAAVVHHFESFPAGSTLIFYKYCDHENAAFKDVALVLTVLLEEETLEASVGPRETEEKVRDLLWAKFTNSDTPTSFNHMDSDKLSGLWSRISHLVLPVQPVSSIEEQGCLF

Structure (SMILES)	composite z-score
COCC(=C=CC[C@H](O)c1ccc(OCCO)cc1)CCO	2.42
CCOC(=O)C[C@H]1[C@H](OC(=O)Cc2ccc3c(c2)OCO3)[C@@H](NC(=O)c2ccc3ccccc3n2)c2cc(OCCCO)ccc2N1C(=O)c1ccccc1	0.604
COc1ccc([Si](C)(C)[C@@H]2[C@@H](CC(=O)N3CCC[C@H]3CO)O[C@]3(C(=O)N(Cc4cccc(N5C(=O)COc6ccccc65)c4)c4ccccc43)[C@H]2C)cc1	1.77
COc1ccc(CCNC(=O)[C@@H]2c3ccccc3C(=O)N(C3CCCCC3)[C@H]2c2ccc(CO)cc2)cc1	3.07
NCCCCCNC(=O)[C@@H]1C[C@@H]2C(=O)N[C@@H](CCCCN)C(=O)N2[C@@H]1c1ccc(O)cc1	3.2
NC(=O)[C@H]1[C@@H]2C(=O)O[C@@H](c3ccccc3)[C@@H](c3ccccc3)N2[C@@H](c2ccc(OCCO)cc2)[C@]12C(=O)Nc1ccc(C#CCCO)cc12	1.7
CCCCC(O)C1C=CC2C(=O)N(C)C(=O)C2N1N(c1ccccc1)c1ccccc1 (stereo not drawn)	3.1
CCCC[C@@H](O)C1=C(COC)C[C@H]2C(=O)N(C)C(=O)[C@H]2[C@H]1CO	-0.419
C=C(COC)/C(=C/C[C@H](OC(=O)c1ccncc1)c1ccccc1OCCO)c1cc(C(=O)OC)ccc1OC	2.65
COC(=O)C1(CC(C)C)C=C2C(=C(c3ccccc3)C(=O)C2C)CN1 (stereo not drawn)	2.16
CCOc1cc(C(O)C2C=CC3C(=O)NC(=O)C3N2Nc2ccc(Cl)cc2Cl)ccc1O (stereo not drawn)	0.0486
Cc1ccc(S[C@]2(C(=O)NC(C)C)CC(=O)N(Cc3cc(C(F)(F)F)cc(C(F)(F)F)c3)[C@@H]2c2ccc(CO)cc2)cc1	0.47
CCCCCCCCCC(O)C1C=CC2C(=O)N(c3ccccc3)C(=O)C2N1Nc1cc(OC)c(OC)c(OC)c1 (stereo not drawn)	2.23
COc1cc(C(O)C2C=CC3C(=O)N(C)C(=O)C3N2Nc2ccccc2)cc(OC)c1OC (stereo not drawn)	3.62
CCOC(=O)C1=C[C@@H](C(C)C)N(S(=O)(=O)c2ccc(C)cc2)[C@H]1c1ccc(C(F)(F)F)cc1	3.17
CC(C)C(CO)N1C(=O)[C@@H]2C3C(=O)OCCC/C=C\[C@H]3OC23C=CCN(c2ccc4ccccc4c2)C(=O)[C@@H]13 (stereo partly drawn)	1.34
CCCCN1CC=CC23O[C@@H]4/C=C\CCCOC(=O)C4[C@H]2C(=O)N(CCO)[C@@H]3C1=O (stereo partly drawn)	3.01
CC(C)C(CO)N1C(=O)[C@@H]2C3C(=O)OCCC/C=C\[C@H]3OC23C=CCN(Cn2nnc4ccccc42)C(=O)[C@@H]13 (stereo partly drawn)	3.72
C=CC[C@@]1(C(=O)NCCCOC)N=C(c2ccc(OCCCO)cc2)O[C@@H]1c1ccccc1N=[N+]=[N-]	3.09
C=CCNC(=O)[C@@H]1[C@H]2C(=O)O[C@H](c3ccccc3)[C@H](c3ccccc3)N2[C@H](c2ccccc2OCCO)[C@@]12C(=O)N(C(=O)OCCOC)c1ccc(C#CC3(O)CCCCCC3)cc12	2.86
COCCOC(=O)N1C(=O)[C@@]2(c3cc(C#CCC(C(=O)OC)C(=O)OC)ccc31)[C@H](c1ccc(OCCO)cc1)N1[C@H](c3ccccc3)[C@H](c3ccccc3)OC(=O)[C@H]1[C@@H]2C(=O)N1CCc2cc(OC)c(OC)cc2C1	2.81
C=CCN1C(=O)[C@]2(CCC(=O)OC(C)(C)C)N=C(c3ccc(OCCCO)cc3)O[C@@H]2c2ccccc21	2.02
C#CCN(Cc1ccccc1Br)[C@H](/C=C/c1ccccc1)[C@@H](O)Cc1ccccc1	0.98
O=C1N(CCS(=O)(=O)c2ccccc2)c2ccccc2[C@H]2OC(c3ccc(OCCCO)cc3)=N[C@@]12Cc1ccccc1	2.36
COCCOC(=O)N1C(=O)[C@@]2(c3cc(C#CC4(O)CCCCCC4)ccc31)[C@H](c1ccc(O)cc1)N1[C@H](c3ccccc3)[C@H](c3ccccc3)OC(=O)[C@H]1[C@@H]2C(=O)N1CCN(c2ncccn2)CC1	2.57
CO[C@H]1O[C@H](CO)[C@@H](OC(=O)Nc2ccccc2)[C@H](OC(=O)c2cc3ccccc3[nH]2)[C@H]1OC(=O)c1cc2ccccc2[nH]1	0.87
O=C1O[C@@H](c2ccccc2)[C@@H](c2ccccc2)N2[C@@H](c3ccc(OCCO)cc3)[C@]3(C(=O)Nc4ccc(C#CC5=CCCCC5)cc43)[C@@H](C(=O)NC[C@H](O)c3ccccc3)[C@H]12	2.46
CC1CC/C=C\[C@H]2OC34C=CCN(c5ccc6ccccc6c5)C(=O)[C@H]3N(CCCO)C(=O)[C@@H]4C2C(=O)O1 (stereo partly drawn)	-0.546
